# Source: PubChem BioAssay AID868 (SRMLSC, 2007)
# Out of some 190,000 compounds screened, about 3,500 (1.8%) were called active.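 The calls were made as follows: active = inhibition above a set limit, 3 SD over mean compound inhibition (cut at about 8.4% in these data); inactive = the rest.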 This excerpt belongs to a sample that is enriched for actives.
# Experiment: inhibitors of the yeast RAM network, primary screen, dse1pr::URA3 reporter, 5-FOA selection (AID 868);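 also: 0% = DMSO-only wells with no growth and 100% = 10 µM 1-NA-PP1 full growth; inhibition rescues growth on 5-FOA so higher OD means more RAM inhibition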
# Conditions: S. cerevisiae dse1pr::URA3 reporter, 5-FOA growth OD615, 2 d; at 50 µM; active compounds read high; analog-sensitive cbk1-as2 kinase mutant strain
row,Compound,inhibition
1,C/C=C(\C)C(=O)NCCN1C2=NC[C@H](Cc3ccc(O)cc3)N2C[C@@H]1Cc1ccc(OC)cc1,-1.63% (inactive)
2,COc1ccc(-c2nn(-c3ccccc3)cc2/C=C\C(=O)Nc2ccc(C(=O)O)cc2)cc1,9.89% (active)
3,S=c1[nH]nc(/C=C/c2ccccc2)o1,-1.49% (inactive)
4,Cc1cc2c(c(=O)n1Cc1ccco1)C(c1ccccc1)C(C#N)=C(N)O2 (centres undefined),2.82% (inactive)
5,COc1ccc(Cl)cc1C(=O)NNC(=S)NC1CCCC1,0% (inactive)
6,O=C(c1nnc(-c2ccc(Cl)cc2)o1)C1CCCC1,2.68% (inactive)
7,CCn1c(SCC(=O)Nc2ccc(S(=O)(=O)Nc3onc(C)c3C)cc2)nnc1-c1ccccc1,4.88% (inactive)
8,COc1ccc(CC(=O)Nc2c3c(nn2-c2cccc(Cl)c2)CS(=O)C3)cc1 (centres undefined),2.33% (inactive)
9,COc1ccc(C2OCC3(CO2)SC(=O)NC3=O)cc1OC (centres undefined),0.64% (inactive)
10,COc1ccc(-n2cnnc2SCC(=O)Nc2cccc([N+](=O)[O-])c2)cc1,1.48% (inactive)
11,COc1cccc(NC(=O)CN(C)C(C)C(=O)Nc2ccc(C#N)cc2)c1 (centres undefined),1.87% (inactive)
12,COc1cc(OC)cc(-c2nnc(N(C)C(=O)c3ccncc3)s2)c1,0.96% (inactive)
13,COC(=O)c1ccccc1NC(=O)Cn1nc(C(F)(F)F)c2c1CCC2,5.65% (inactive)
14,COc1ccc(CCNC2=C(Cl)C(=O)N(Cc3ccccc3)C2=O)cc1OC,8.57% (active)
15,CN1CCN(c2ccc(NC(=O)COc3ccc(Cl)cc3Cl)cc2)CC1,1.03% (inactive)
16,COc1ccc(-c2noc(-c3ccc(C)cc3)n2)cc1,7.68% (inactive)
17,CCOC(=O)C1(Cc2cccc(OC)c2)CCCN(S(=O)(=O)c2cccnc2)C1 (centres undefined),0.14% (inactive)
18,COCCN1C(=O)N[C@@H](c2ccccc2)C(C(=O)OC)=C1C,0.8% (inactive)
19,Cc1ccc(OCCCn2c(=O)oc3ccccc32)cc1,0.62% (inactive)
20,O=c1c([N+](=O)[O-])cccn1Cc1ccc(F)cc1Cl,-0.54% (inactive)
21,O=C(CSc1nc(-c2ccccc2)cs1)Nc1cccc([N+](=O)[O-])c1,11.7% (active)
22,Cc1ccc(C(C)NC(=O)Cn2nc(C)c([N+](=O)[O-])c2C)cc1 (centres undefined),0.13% (inactive)
23,CCC1=C/C(=C\c2ccc3c(c2)OCO3)C(=O)S1,5.39% (inactive)
24,COc1cc(C(=O)Nc2cc(C(F)(F)F)ccc2N2CCOCC2)ccc1O,0.55% (inactive)

row,Compound,inhibition
1,O=c1[nH]n2c(-c3ccccc3)nc(O)c2c2ccccc12,2.15% (inactive)
2,Cc1cc(/C=C2/C(=N)N3C(=NC2=O)SN=C3S(C)(=O)=O)c(C)n1-c1ccccc1,4.35% (inactive)
3,CC1=C(C)CC(C(=O)NC(C)CCc2ccccc2)C(C(=O)O)C1 (centres undefined),0.85% (inactive)
4,Cc1ccc(NC(=O)CN2CCCCC2)c2c1CC(C)(C)O2,0.63% (inactive)
5,O=C(Nc1nc(-c2cccnc2)cs1)c1ccccc1F,-0.37% (inactive)
6,COc1ccc(C(=O)CSc2nnc(COc3ccccc3)n2Cc2ccco2)cc1,9.29% (active)
7,Cc1ccsc1C1C(C#N)=C(N)OC2=C1C(=O)CC(C)(C)C2 (centres undefined),1.24% (inactive)
8,Cc1cc(C)cc(NC(=O)CSCc2cnn(-c3ccccc3)c2-n2cccc2)c1,13.3% (active)
9,COc1ccc(-c2noc(CSc3ccc(C)cc3)n2)cc1,2.24% (inactive)
10,O=c1c(Cl)c(NCc2ccc(F)cc2Cl)cnn1C12CC3CC(CC(C3)C1)C2,6.9% (inactive)
11,CCOC(=O)C1=C(C)N=C2c3ccccc3C(=O)C2C1c1ccc(Br)cc1 (centres undefined),1.62% (inactive)
12,FC(F)(F)c1cccc(Cc2noc(CN3CCC(N4CCCCC4)CC3)n2)c1,0.6% (inactive)
13,CCN(CC)S(=O)(=O)c1ccc2[nH]cc(C(=O)NCCc3ccccc3)c(=O)c2c1,6.86% (inactive)
14,CCCN(CCC)C(=S)Nc1cc(C(=O)OC)ccc1C(=O)OC,-0.65% (inactive)
15,CN(C)S(=O)(=O)c1ccc(NC(=O)COC(=O)c2n[nH]c3ccccc23)cc1,5.03% (inactive)
16,CN1C(=O)/C(=C\c2cc(Br)cs2)c2ccccc21,8.8% (active)
17,CN(C)S(=O)(=O)c1cccc(NC(=O)COC(=O)/C=C/c2cccs2)c1,0.87% (inactive)
18,Fc1ccccc1Cn1cnc(NC(=S)NCCc2ccccc2)n1,6.41% (inactive)
19,Cc1ccc(C(=O)NC(=S)NCc2cccnc2)cc1,5.38% (inactive)
20,CCCCOC(=O)Nc1sc2nc(C)cc(C)c2c1-n1cccc1,9.53% (active)
21,COC(=O)CSc1nc2c(c(C3CC=CCC3)c1C#N)CCC2 (centres undefined),8.53% (active)
22,Cc1ccccc1C(=O)OC1OC(=O)C(Cl)=C1Nc1ccccc1 (centres undefined),6.67% (inactive)
23,Cc1ccc(-c2noc(CN3CCN(Cc4ccccc4)CC3)n2)cc1,1.83% (inactive)
24,C/C=N/NC(=O)CCCC(=O)N/N=C/C,0.88% (inactive)

row,Compound,inhibition
1,Nc1ccccc1SCc1cc([N+](=O)[O-])cc2c1OCOC2,0.13% (inactive)
2,CCOCCCNCc1cc(Br)ccc1OCC,1.92% (inactive)
3,COc1cccc(CN2CCNC(=O)C2CC(=O)N(C)CCc2ccccn2)c1 (centres undefined),0.39% (inactive)
4,COc1ccc(S(=O)(=O)N(C)CC(=O)Nc2ccc3c(c2)OCCO3)cc1OC,9.23% (active)
5,CCC(CC)C(=O)Nc1ccc(S(=O)(=O)Nc2nccs2)cc1,1.58% (inactive)
6,CC(=O)Nc1cccc(Oc2cc(C#N)c(C#N)cc2N2CCOCC2)c1,0.91% (inactive)
7,COc1ccc2[nH]c(C)c(CCN(Cc3cccs3)C(=S)Nc3ccccc3OC)c2c1,2.4% (inactive)
8,Cc1ccc(S(=O)(=O)NCCc2nnc3ccc(SCc4cccnc4)nn23)cc1,0.39% (inactive)
9,O=C1CCCC2=C1C(c1ccccc1)n1c(s/c(=C/c3cccc(F)c3)c1=O)=N2 (centres undefined),3.98% (inactive)
10,O=C(CCC(=O)OCC(F)(F)C(F)F)NCc1ccccc1,-0.39% (inactive)
11,O=C(/C=C/c1ccc(Cl)cc1)Nc1ccc(S(=O)(=O)Nc2ncccn2)cc1,8.46% (active)
12,CCC(C)(C)n1nnnc1C(c1cccs1)N1CCN(Cc2ccccc2)CC1 (centres undefined),0.11% (inactive)
13,COc1cc(C2C(C(=O)c3ccc(C)o3)=C(O)C(=O)N2CCc2ccccc2)ccc1O (centres undefined),9.49% (active)
14,CC(=O)NC(Cc1ccc(F)c(F)c1)C(=O)NC1CCN(C(=O)c2ccc(C)cc2)CC1 (centres undefined),0.5% (inactive)
15,CCCC(=O)OCC(=O)Nc1cc(Cl)ccc1[N+](=O)[O-],0.82% (inactive)
16,Cc1nn(-c2ccccn2)c2c1C(c1ccncc1)C1=C(CC(C)(C)CC1=O)N2 (centres undefined),-0.66% (inactive)
17,COc1ccc(OC)c(/C=C/C(=O)OCC(=O)Nc2ccc3c(c2)OCCO3)c1,7.42% (inactive)
18,COc1ccc(OC)c(C2C3=C(N=c4s/c(=C\c5cccc(O)c5)c(=O)n42)c2ccccc2CC3)c1 (centres undefined),12.7% (active)
19,COc1ccccc1Nc1ncnc2c1oc1ccccc12,5% (inactive)
20,COc1cc(N/C=C2\CC(=O)NC(C)=C2C#N)cc(OC)c1OC,2.13% (inactive)
21,c1ccc(-c2csc(N3CCc4ccccc4C3)n2)cc1,12% (active)
22,CCN(CC)Cc1nc2sc(C)c(C)c2c(=O)[nH]1,2.28% (inactive)
23,Cc1nn(C)c(C(=O)NNC(=S)NC2CCCCC2)c1Cl,0.28% (inactive)
24,CCCNC(=O)c1c(Cl)cnn1-c1ccc(C)cc1,-1.52% (inactive)

row,Compound,inhibition
1,O=c1cnnc(Nc2ccccc2F)[nH]1,0.79% (inactive)
2,CC(C)Nc1nnc(SCC(=O)/C=C2\N(C)c3ccccc3C2(C)C)s1,10.6% (active)
3,O=S(=O)(c1ccc2c(c1)OCCO2)N1CCc2ccccc21,2.45% (inactive)
4,C/C(N)=C(/C#N)C(=O)COC(=O)CNS(=O)(=O)c1ccc(C)cc1,-0.96% (inactive)
5,COc1ccc(C(=O)NC(=S)Nc2ccc(N3CCCC3)cc2)cc1OC,12.4% (active)
6,CCOc1cc(/C=N/O)ccc1OCc1ccccc1F,0.13% (inactive)
7,Cc1cccc(N2CCN(C(=O)c3cnn4c(C(F)F)cc(-c5ccccc5)nc34)CC2)c1C,12.1% (active)
8,O=C(OCN1C(=O)c2ccccc2C1=O)/C(=C\c1ccco1)NC(=O)c1ccccc1,1.22% (inactive)
9,CCn1c(Cc2ccccc2)nnc1SCC(=O)Nc1ccccc1,1.42% (inactive)
10,O=C(NNC(=O)c1cc2c(s1)CCCC2)c1ccccc1,9.1% (active)
11,CCOC(=O)CSc1nnc(-c2cccc(Br)c2)o1,-0.68% (inactive)
12,Cc1cccc(N2C(=O)c3cccnc3C2=O)c1,0.23% (inactive)
13,O=C(COC(=O)CNC(=O)c1ccccc1F)NCC(F)(F)F,3.2% (inactive)
14,COC(=O)Cc1csc(Nc2c(C)n(C)n(-c3ccccc3)c2=O)n1,1.09% (inactive)
15,COc1ccc(O[C@H]2C=C[C@@H](c3ccccc3)O[C@@H]2CO/N=C/C[C@@H]2C=C[C@H](OC(C)=O)[C@@H](COC(C)=O)O2)cc1,13.9% (active)
16,CN1/C(=C\C(=O)c2cccnc2Cl)C(C)(C)c2ccccc21,0.13% (inactive)
17,COC(=O)c1ccc(NC(=O)c2ccco2)cc1,0.13% (inactive)
18,COc1ccc(C2CC(c3cccs3)=NN2C(=O)COC(=O)c2cc3ccccc3cc2O)cc1OC (centres undefined),4.23% (inactive)
19,CCc1ccc(NC(=O)C(C)OC(=O)/C=C/c2cccc([N+](=O)[O-])c2)cc1 (centres undefined),2.92% (inactive)
20,COc1ccc(C(=O)C[n+]2ccc(C)cc2)cc1,0.48% (inactive)
21,O=C(Nc1ccc(Sc2ccc(Br)cc2)cc1)c1ccco1,9.42% (active)
22,O=C(OCc1ccc(Br)cc1)c1cccc(-c2nnc(-c3ccccc3)o2)c1,12% (active)
